Among all 260,000 compounds or so, about 890 (0.34%) were called active. Where a call stands in place of a potency, no number is given. Inconclusive results (about 1%) are left out. This excerpt belongs to a sample that is enriched for actives. Unmarked numbers belong to inactive results. Calls come from the whole dose curve; as a rule, active = well fitted activation curve with a large enough effect; inconclusive = small, poorly fitted or top-dose-only effect; inactive = no such curve, though single readings can be large or run the other way.
Potency is the fitted concentration of half-maximal effect.

Sequence of Pyruvate kinase PKM (Homo sapiens) (P14618 whole entry, looked up, canonical isoform): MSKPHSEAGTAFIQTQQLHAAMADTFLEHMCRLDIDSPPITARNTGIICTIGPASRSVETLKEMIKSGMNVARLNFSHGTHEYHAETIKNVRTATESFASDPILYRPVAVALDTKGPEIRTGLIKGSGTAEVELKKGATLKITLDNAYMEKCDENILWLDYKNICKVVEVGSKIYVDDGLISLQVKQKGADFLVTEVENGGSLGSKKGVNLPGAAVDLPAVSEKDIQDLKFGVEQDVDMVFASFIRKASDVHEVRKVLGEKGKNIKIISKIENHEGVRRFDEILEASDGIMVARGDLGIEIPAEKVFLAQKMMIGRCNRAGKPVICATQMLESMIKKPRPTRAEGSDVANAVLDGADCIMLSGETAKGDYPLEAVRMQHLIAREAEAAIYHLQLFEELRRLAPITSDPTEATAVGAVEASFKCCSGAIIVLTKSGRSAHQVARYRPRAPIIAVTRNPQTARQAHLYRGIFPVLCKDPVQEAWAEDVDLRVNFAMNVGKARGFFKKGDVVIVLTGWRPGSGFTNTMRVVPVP

The target in this test is Pyruvate kinase PKM (Homo sapiens) (UniProt P14618). In words: qHTS Assay for Activators of Human Muscle isoform 2 Pyruvate Kinase. Note: nearly all actives have a fitted effect of over 55% in size. Conditions: purified PKM2, Kinase-Glo ATP luminescence; Potency: activation; series mostly up to 57.5 µM. The source says:
NIH Chemical Genomics Center [NCGC] Matthew G. Vander Heiden, M.D., Ph.D. [Harvard Medical School, 77 Avenue Louis Pasteur, Boston, MA 02115] MLPCN Grant: 1 R03 MH085679-01 NCGC Assay Overview: Human pyruvate kinase muscle 2 (hPK-M2) enzyme was supplied as a highly purified (>95% pure) preparation from Harvard Medical School and assayed for its ability to generate ATP from ADP using phosphoenolpyruvate (PEP) as a substrate. ATP generation was detected in a coupled reaction by luciferase-mediated luminescence, an ATP-dependent process. […] The enzyme was assayed at an intermediate level of activity to screen for both inhibitors and activators.
NCGC Assay Protocol Summary: Three uL of substrate mix (at r.t.) in assay buffer (50 mM Imidazole pH7.2, 50 mM KCl, 7 mM MgCl2, 0.01% Tween 20, 0.05% BSA) was dispensed into white solid bottom 1,536 well microtiter plates so that the final concentrations of substrates in the assay were 0.1 mM ADP and 0.5 mM PEP. 23 nL of compound were delivered by a pin tool and 1 uL of enzyme mix in assay buffer (4 degree Celsius) was added. Plates were incubated at room temperature for 1 hour. Two uL of detection mix (Kinase-Glo, Promega; at 4 degree Celsius protected from light) was added and luminescence read by a ViewLux (Perkin Elmer) at 5 second exposure/plate. Data were normalized to the uninhibited and AC100 inhibition (no enzyme). To monitor activation, the first column contained a titration of the activator, NCGC00031955-01 (16-point 1:2 dilutions in duplicate starting at 57 uM) and the first 16 rows of column 4 contained 57 uM of NCGC00031955-01.
In general terms: Quantitative high-throughput screening tests each substance at several concentrations.
For `COc1cc(NC(=O)C2=CC(c3ccc(C)cc3)=NS(=O)(=O)N2C)cc(OC)c1OC`, the Potency entry is “inactive”. Same read-out and setting: then `Cc1cc(NC(=O)CSc2nnc(-c3ccc(Cl)s3)o2)no1`, with 2.51 µM (active); and `Cc1ccc(S(=O)(=O)N2CCN(C)CC2)cc1`, with “inactive”. Still for that read-out and setting: the result for `Nc1c(Cl)cc(-c2csc(N3CCCC3c3nc4cc(Cl)c(Cl)cc4n3CCOCCO)n2)cc1Cl` (stereo unspecified) reads “inactive”. Consider `O=C(NCc1ccc2c(c1)OCO2)C1CCCN(S(=O)(=O)c2cccs2)C1` (stereo unspecified), for which the Potency entry is “inactive”.

Consider `O=C(C1CCC(=O)N(C2CC2)C1)N1CCN(c2ccc(Cl)cc2)CC1` (stereo unspecified), for which the Potency entry is “inactive”. Still for that read-out and setting: then `CCCn1c(CCNc2nc(-c3ccc(OC)cc3)cs2)nc2ccccc21`, with “inactive”; and `COc1cccc(NC(=O)CSc2nnc(Cc3ccc(OC)c(OC)c3)o2)c1`, with 14.1 µM (active). On the same count and under the same terms, then `O=C(Nc1cccc(-n2cnnn2)c1)c1cccnc1`, with “inactive”. On to `O=C(N/N=C\c1cc2c(cc1Cl)OCO2)c1ccc(Br)s1`, for which the Potency result is “inactive”. On to `Cc1cc(C)cc(OCc2nnc(SCC(=O)Nc3ccccc3)o2)c1`, for which the Potency result is “inactive”. Consider `COc1ccc(CNS(=O)(=O)c2cc(-c3cc(C)no3)ccc2C(C)C)cc1`, for which the activation is 2.22% [at 0.46 µM, 0% is enzyme alone, no compound]. As for `CC(C)c1ccc(S(=O)(=O)N2CCN(C(=O)c3ccc(N4CCCC4)c([N+](=O)[O-])c3)CC2)cc1`, the Potency entry was “inactive”. For the compound `CCCOC1CCCN(C(=O)c2cc(COc3cncc(Cl)c3)on2)C1` (stereo unspecified), the Potency entry was “inactive”. The same measure, in the same setting: the result for `CC(C)(C)NC(=O)Cn1nnc(-c2ccccc2Cl)n1` reads “inactive”; that for `CSc1ccc(S(=O)(=O)N2CCC(C(=O)NCCc3ccccc3)CC2)cc1`, “inactive”; that for `CCC(=O)Nc1nc(C)c(C(=O)Nc2cccc(Cl)c2)s1`, “inactive”. In the case of `COc1ccc(NS(=O)(=O)c2ccc(N3CCN(CCO)CC3)c([N+](=O)[O-])c2)cc1`, the Potency entry was “inactive”. The same measure, in the same setting: then `O=C(Nc1ccc(S(=O)(=O)Nc2ccccn2)cc1)c1ccccc1`, with “inactive”; and `O=S(=O)(c1ccc2c(c1)OCCO2)N1CCc2ccccc21`, with “inactive”; and `C=CCNC(=S)/N=c1/ccccn1Cc1ccccc1`, with “inactive”. On the same count and under the same terms, the result for `CCn1c(SCc2cc(=O)n3ccsc3n2)nc2ccccc21` reads “inactive”; that for `O=C(c1ccccc1)N1CCN(C(=O)c2cc3nc(-c4ccccc4)cc(C(F)(F)F)n3n2)CC1`, “inactive”; that for `Cc1ccc(NS(=O)(=O)c2cc3c(cc2C)NC(=O)CO3)cc1`, 5.62 µM (active). Same read-out and setting: the result for `C=CCNC(=O)CSc1nc2scc(-c3ccco3)c2c(=O)n1CC=C` reads “inactive”; that for `O=C(NCC1CCCO1)c1cc2c([nH]c3ccccc32)c(-c2ccc(F)cc2)n1` (stereo unspecified), “inactive”. Turning to `CCc1ccccc1OCC(=O)Nc1ccc2c(c1)OCCO2`, the Potency entry was “inactive”.

For the compound `COc1ccc(N2CCN(S(=O)(=O)c3ccc4c(c3)NC(=O)C(C)C(=O)N4)CC2)cc1` (stereo unspecified), the Potency entry was “inactive”.

For the compound `CCOc1ccccc1N1C(=O)CC(Sc2nccc(C)n2)C1=O` (stereo unspecified), the Potency entry was “inactive”.

As to `C=CC(=O)c1ccc2ccccc2c1`, the Potency was 10 µM (active).

As for `C=CCn1c(SCC(=O)NCC2CCCO2)nc2sc(C)c(C)c2c1=O` (stereo unspecified), the Potency result is “inactive”. Same read-out and setting: the result for `O=C(Nc1ncc([N+](=O)[O-])s1)C1COc2ccccc2O1` (stereo unspecified) reads “inactive”; that for `CCC1CCCCN1C(=S)Nc1ccc(S(=O)(=O)Nc2ncccn2)cc1` (stereo unspecified), “inactive”. Same read-out and setting: then `COc1cccc(Nc2nnc(SCC(=O)N3CC(=O)Nc4ccccc43)s2)c1`, with “inactive”; and `COc1ccc(Cl)cc1NC(=O)c1cccc(N2C(=O)C3CC=CCC3C2=O)c1` (stereo unspecified), with “inactive”; and `Cc1ccc(C)c(OCc2cc(C(=O)N3CCN(c4cnccn4)CC3)no2)c1`, with “inactive”.

With `O=S(=O)(NC1CCCCC1N1CCN(c2ccccc2F)CC1)c1ccccc1` (stereo unspecified), the Potency entry was “inactive”. Still for that read-out and setting: then `O=C(NCCN1CCN(C(=O)c2cccc([N+](=O)[O-])c2)CC1)C(=O)NCc1ccc(Cl)cc1`, with “inactive”; and `CC(C)c1ccc(NC(=O)C2CCCN(S(=O)(=O)c3cccnc3)C2)cc1` (stereo unspecified), with “inactive”. The same measure, in the same setting: then `O=C(NC(=S)NC1CCCCC1)c1ccc(Cl)cc1`, with “inactive”; and `COc1ccccc1-c1nnc(SCC(=O)Nc2ccccc2)o1`, with “inactive”. Take `Cc1ccccc1CN1C[C@@H]2C[C@@H](c3ccc4nsnc4c3)N3CCC[C@@]23C1=O`: the Potency result was “inactive”. As to `Cc1ccc(CN2CCN(Cc3cn(C)nc3-c3ccccc3)CC2CCO)o1` (stereo unspecified), the Potency entry was “inactive”. Still for that read-out and setting: the result for `Clc1cccc(Cl)c1OCCOCCNCc1ccccc1` reads “inactive”; that for `COc1cccc(OCC(O)CNC(=O)c2oc3c(C)c(C)ccc3c2C)c1` (stereo unspecified), “inactive”; that for `O=C(NCc1cccs1)C1CCN(S(=O)(=O)c2ccc(Cl)cc2)CC1`, 14.1 µM (active). `CC1(C(=O)NCCc2c[nH]c3ccccc23)C=CC2(CCCCC2)N1C(=O)c1ccccc1` (stereo unspecified): the Potency entry was “inactive”. The same measure, in the same setting: then `O=C(Nc1cccc(F)c1)NC1CCCc2ccccc21` (stereo unspecified), with “inactive”. On the same count and under the same terms, then `O=C(NCc1ccc(Cl)cc1)C1CCN(S(=O)(=O)c2cccs2)CC1`, with “inactive”; and `O=C(NCc1ccco1)c1cccn2c(=O)c3c4c(sc3nc12)CCCC4`, with 25.1 µM (active).

As to `COc1ccc(-n2cc(-c3ccccc3)c3c(=S)nc[nH]c32)cc1`, the activation was -7.56% [at 0.46 µM, 0% is enzyme alone, no compound]. On to `COc1ccccc1CN(C)C(=O)c1cc2ccccc2o1`, for which the Potency result was “inactive”.

Take `O=C(NCc1ccccn1)C1CCN(S(=O)(=O)c2ccc(Br)cc2)CC1`: the Potency entry was “inactive”. Still for that read-out and setting: the result for `COC(=O)CN1C(=O)[C@H]2[C@@H](C3CC3)N3C(=O)CN(Cc4ccc(-c5ccccc5)cc4)C(=O)[C@@]3(Cc3ccccc3)[C@H]2C1=O` reads “inactive”. The same measure, in the same setting: then `NS(=O)(=O)c1cccc(NC(=O)CN2CCCc3ccccc32)c1`, with “inactive”. On the same count and under the same terms, the result for `Cc1ccc(C)c(S(=O)(=O)Nc2cc(C)on2)c1` reads “inactive”; that for `Cc1ccc2nc(C)cc(N/N=C/c3ccc(F)cc3)c2c1`, 15.8 µM (active); that for `O=C(/C=C/c1ccc([N+](=O)[O-])o1)NNC(=O)c1ccc(F)cc1`, “inactive”. Turning to `Brc1c(CSc2nncc3ccccc23)nc2ccccn12`, the Potency was 4.47 µM (active).

`COCCNc1cc(-c2ccccc2)nc2cc(-c3cccc(F)c3)nn12`: the Potency entry is “inactive”. On the same count and under the same terms, the result for `CSc1nc2ccc(S(=O)(=O)N3CCc4ccccc43)cc2s1` reads 2.24 µM (active); that for `N#C[C@]1(S(=O)(=O)c2ccccc2)C[C@@H]2ON=C(c3cccc(Br)c3)[C@@H]2C1`, “inactive”; that for `CN(C)N=Nc1ccc2nc[nH]c2c1`, 10 µM (active). Regarding `O=C(CNC(=O)c1ccc(F)cc1)c1ccccc1`, the activation was 0.121% [at 11.5 µM, 0% is enzyme alone, no compound]. `CC1CCCCC1NC(=O)CCS(=O)(=O)c1ccc2c(c1)NC(=O)CO2` (stereo unspecified): the activation was 0.549% [at 0.46 µM, 0% is enzyme alone, no compound]. `Cc1cc(C)n(C(=O)c2ccc(S(=O)(=O)N3CCCC3)cc2)n1`: the Potency entry was “inactive”.

On to `COc1nnc(-c2ccc(C)c(S(=O)(=O)N(C)C)c2)c2ccccc12`, for which the Potency entry is “inactive”. Same read-out and setting: the result for `C[N+](C)(C)CCNC(=O)c1c(O)c2c([nH]c1=O)CCCC2` reads “inactive”; that for `CC(=O)c1cc(C#N)c(SCC(=O)C(C)(C)C)nc1C`, “inactive”; that for `COC(=O)c1[nH]c2ccccc2c1NC(=O)CN1CCCc2ccccc21`, 28.2 µM (active). On the same count and under the same terms, the result for `Cc1cccc(N2CCN(C(=O)c3cccc(N4C(=O)C5C6C=CC(C6)C5C4=O)c3)CC2)c1C` (stereo unspecified) reads “inactive”; that for `Cc1ccccc1NC(=O)CSc1nc2ccc(Nc3nc(N4CCOCC4)nc(N4CCOCC4)n3)cc2s1`, “inactive”; that for `CC(C)c1ccc(NC2CCCN(C(=O)c3ccncc3)C2)cc1` (stereo unspecified), “inactive”.

For the compound `CCOc1ccccc1NC(=S)N1CCN(c2cccc(C)c2C)CC1`, the activation was -8.49% [at 11.5 µM, 0% is enzyme alone, no compound].

With `COC(=O)c1[nH]c2cccc(C)c2c1NC(=O)CN1CCCc2ccccc21`, the Potency result is “inactive”. The same measure, in the same setting: the result for `NC(=S)c1ccc(C(N)=S)o1` reads 15.8 µM (active); that for `COc1ccc(-c2oc3ncnc(NCCCO)c3c2-c2ccc(OC)cc2)cc1`, “inactive”. Turning to `COc1cc(/C=C/C(=O)N2CCc3ccccc3C2)cc(OC)c1OC`, the Potency entry is “inactive”. On the same count and under the same terms, then `O=C(Nc1ccc(Cl)cc1)c1cccc(OC(=S)N2CCOCC2)c1`, with “inactive”. On the same count and under the same terms, the result for `N=c1oc2ccccc2cc1C(=O)NCc1ccccc1` reads “inactive”; that for `O=C(c1ccc2c(c1)OCCO2)C1CCN(S(=O)(=O)c2cccc(F)c2)CC1`, “inactive”. Still for that read-out and setting: the result for `CCOC(=O)C1(CCOc2ccccc2)CCN(Cc2cc(OC)cc(OC)c2)CC1` reads “inactive”; that for `CCOc1ccccc1NC(=S)NC(=O)CCc1ccccc1`, “inactive”; that for `O=C(Cc1ccc(Cl)cc1)NC(=S)Nc1ccccc1O`, “inactive”.

For the compound `Oc1ccc(C2Nc3cccc4cccc(c34)N2)cc1`, the Potency entry is “inactive”. The same measure, in the same setting: then `CCOC(=O)C1(CCOc2ccccc2)CCN(Cc2ccc(C#CCCO)cc2)CC1`, with “inactive”. With `C/C(=N\NC(=O)c1ccoc1C)c1ccccc1O`, the Potency entry is “inactive”. On the same count and under the same terms, then `Nc1cccc(S(=O)(=O)Nc2ccc(SC(F)F)cc2)c1`, with 14.1 µM (active); and `Fc1ccc(/C=N/Nc2nc(-c3cccnc3)nc3ccccc23)cc1`, with “inactive”; and `COc1ccccc1-c1nnc(SCC(=O)Nc2cc(C)on2)o1`, with “inactive”. Still for that read-out and setting: then `O=C(NC(=S)Nc1ccc(Cl)cc1Cl)C1CC1`, with “inactive”; and `Cc1ccc(-n2ncc3c2CC(C)(C)CC3NC(=O)Cc2c(C)noc2C)cc1` (stereo unspecified), with “inactive”. Consider `O=C(NCc1ccccn1)c1c(O)c2c([nH]c1=O)CCCC2`, for which the Potency is 3.16 µM (active). Still for that read-out and setting: the result for `O=C(Nc1nnc(S(=O)(=O)N2CCCCCC2)s1)c1cccc(Br)c1` reads “inactive”.

With `COc1ccc(C2CC(c3ccc([N+](=O)[O-])cc3)=NN2C(C)=O)cc1` (stereo unspecified), the Potency was 12.6 µM (active). On the same count and under the same terms, the result for `Cc1cc(C(F)(F)F)nc(SCC(=O)Nc2nccs2)n1` reads “inactive”; that for `CC(=O)CCC(=O)c1ccc2ccccc2c1`, “inactive”; that for `CCCn1c(C2CCCN2c2nc(-c3ccc(OC)cc3)cs2)nc2ccccc21` (stereo unspecified), “inactive”.

Take `COC(=O)COc1ccc(S(=O)(=O)Nc2ccc(NC(C)=O)cc2)cc1`: the Potency entry is “inactive”. Still for that read-out and setting: the result for `CCC(C)c1ccc(NC(=S)N2CCCC2)cc1` (stereo unspecified) reads “inactive”; that for `COc1ccc(C(=O)CC(=O)c2ccc(C)cc2)c(O)c1`, “inactive”.

For the origin of these results see PubChem BioAssay AID1631 (National Center for Advancing Translational Sciences (NCATS), 2009).
